Assay results taken from the supplement of paper PMC3616981.
± gives the standard deviation of the averaged measurements.

Compound: CC(C)c1cccc(C(C)C)c1N1C(=O)c2ccc(O)cc2C1=O
Experiment: BioMAP readout fold decrease vs vehicle (vehicle/treated); higher = stronger decrease of the readout vs vehicle (values <1 mean increase)
Method: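 BioSeek BioMAP human primary cell (co-)culture systems (3C, 4H, LPS, SAg, BE3C, CASM3C, hDFCGF, KF3CT) treated with 5HPP-33 at 1.48, 4.44, 13.3 and 40 µM. Read-outs are protein levels by ELISA, proliferation and SRB total protein. Duplicate rows per assay are averaged as replicates. Tested in ToxCast Phase II for this study; exposure time not stated.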
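Note: Co-cultures of keratinocytes, bronchial epithelial and smooth muscle cells, fibroblasts, HUVECs and PBMCs under stimuli like LPS, TNF-α, IFN-γ, IL-1β, TGF-β or EGF, SRB reflecting cytotoxicity.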

Target | BioMAP readout fold decrease (1.48 µM) | BioMAP readout fold decrease (4.44 µM) | BioMAP readout fold decrease (13.3 µM) | BioMAP readout fold decrease (40 µM)
4H_VEGFRII | 1.07 ± 0.028 | 1.03 ± 0.021 | 1.2 ± 0.076 | 1.45 ± 0.069
BE3C_IL1a | 1.06 ± 0.13 | 1.13 ± 0.015 | 1.19 ± 0.015 | 1.85 ± 0.082
hDFCGF_IL8 | 1.03 ± 0.018 | 0.964 ± 0.017 | 0.8858 ± 0.0045 | 0.9866 ± 0.0065
SAg_CD40 | 1.164 ± 0.003 | 1.39 ± 0.092 | 1.94 ± 0.027 | 5.89 ± 0.36
LPS_IL1a | 0.781 ± 0.039 | 0.8356 ± 0.0034 | 0.965 ± 0.057 | 1.56 ± 0.039
hDFCGF_CollagenIII | 1.123 ± 0.0039 | 1.19 ± 0.025 | 1.04 ± 0.012 | 1.49 ± 0.13
hDFCGF_MIG | 1.01 ± 0.012 | 1.01 ± 0.0026 | 1.02 ± 0.027 | 1.42 ± 0.031
3C_hLADR | 1.04 ± 0.038 | 1.55 ± 0.048 | 4.27 ± 0.47 | 7.36 ± 0.11
hDFCGF_EGFR | 1.0619 ± 0.00028 | 1.02 ± 0.028 | 1.19 ± 0.025 | 1.291 ± 0.0087
LPS_CD40 | 1.33 ± 0.17 | 1.67 ± 0.1 | 2.699 ± 0.02 | 4.12 ± 0.32
